65 molecules from PubChem BioAssay AID2553 (Johns Hopkins Ion Channel Center, 2010) can be followed below.

Each structure is given as a SMILES string. Among all 310,000 compounds or so, about 3,300 (1.1%) were called active.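 The calls were made as follows: active = B-score under library mean minus 3 SD, initial fluorescence not abnormally high, positive integrated signal ratio; inactive = the rest.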 What follows is part of a selection rich in actives, with near analogues and random picks from the rest.

The target in the assay is Short transient receptor potential channel 6 (Mus musculus) (UniProt Q61143). The assay can be described thus: mouse TRPC6 channel inhibitors, primary screen, cell-based, HEK293, membrane potential dye (AID 2553).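 As to B-score: B-score derived from integrated fluorescence ratio over the kinetic read; more negative B-score means stronger inhibition of depolarization.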 The conditions noted are these: ACh-evoked depolarization, at 10 µM; stronger effect = lower value.
Short transient receptor potential channel 6 (Mus musculus), sequence (Q61143 whole entry, looked up): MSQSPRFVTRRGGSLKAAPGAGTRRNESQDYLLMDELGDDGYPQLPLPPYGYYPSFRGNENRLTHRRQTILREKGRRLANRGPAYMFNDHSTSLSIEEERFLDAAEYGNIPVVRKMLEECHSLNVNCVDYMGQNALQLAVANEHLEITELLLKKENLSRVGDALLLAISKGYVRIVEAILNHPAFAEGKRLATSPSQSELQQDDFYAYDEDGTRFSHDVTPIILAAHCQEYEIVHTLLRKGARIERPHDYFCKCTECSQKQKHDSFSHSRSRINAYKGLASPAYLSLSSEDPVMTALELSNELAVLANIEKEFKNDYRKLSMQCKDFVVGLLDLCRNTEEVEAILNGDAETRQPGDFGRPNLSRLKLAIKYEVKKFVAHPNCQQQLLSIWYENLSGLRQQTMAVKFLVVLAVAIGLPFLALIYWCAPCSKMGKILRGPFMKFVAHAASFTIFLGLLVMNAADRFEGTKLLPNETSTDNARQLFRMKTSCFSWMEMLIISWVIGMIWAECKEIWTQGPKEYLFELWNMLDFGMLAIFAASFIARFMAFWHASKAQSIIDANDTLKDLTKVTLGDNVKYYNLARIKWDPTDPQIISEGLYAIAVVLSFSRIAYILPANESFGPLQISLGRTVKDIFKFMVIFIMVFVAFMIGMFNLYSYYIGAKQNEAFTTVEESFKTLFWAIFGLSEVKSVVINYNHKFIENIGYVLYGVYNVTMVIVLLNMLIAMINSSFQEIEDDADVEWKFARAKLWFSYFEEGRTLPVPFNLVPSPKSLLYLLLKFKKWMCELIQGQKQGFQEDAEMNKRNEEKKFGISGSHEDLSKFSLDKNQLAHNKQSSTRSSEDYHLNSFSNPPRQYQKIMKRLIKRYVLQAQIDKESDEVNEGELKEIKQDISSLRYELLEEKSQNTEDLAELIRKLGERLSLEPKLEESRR
On to `O=C(COC(=O)CC1CC2CCC1C2)NC(=O)NC1CCCC1` (stereo not given), for which the B-score result was “inactive”. For `O=C(NCc1ccncc1)NC12CC3CC(CC(C3)C1)C2`, the B-score entry is “inactive”. As for `O=C(NCCc1ccccc1Cl)C1CCC(=O)N(CCCc2ccccc2)C1` (stereo not given), the B-score result was “inactive”. Turning to `O=S(=O)(Nc1ccccc1Br)c1cccs1`, the B-score entry was “inactive”. `Cc1ccc(NC(=S)N(CCCN2CCC(C)CC2)Cc2ccco2)cc1`: the B-score result is “inactive”. As to `Cc1cc(NC(=O)C(C)SCC(=O)Nc2ccccc2N2CCCCC2)no1` (stereo not given), the B-score entry is “inactive”.

For the molecule `Cc1ccccc1-n1nc(C)c2c1N=C1C(Cl)=CC(Cl)=CN1C2c1ccc(C(=O)O)cc1` (stereo not given), the B-score result is “inactive”.

Consider `COc1ccc(/C=C/CN2CCCC(C(=O)c3cc(F)ccc3F)C2)cc1` (stereo not given), for which the B-score entry is “inactive”.

As to `Cc1ccc2c(c1)C1CN(C)CCC1N2C(=S)Nc1ccc(Cl)cc1Cl` (stereo not given), the B-score was -5.46 (active). On to `CCCOc1ccc(C2c3c(oc4cc(C)c(C)cc4c3=O)C(=O)N2CCCN2CCOCC2)cc1` (stereo not given), for which the B-score entry is “inactive”. As for `CCc1ccc2nc(N(CCCN(C)C)C(=O)c3ccc4c(c3)OCCO4)sc2c1`, the B-score is -6.22 (active).

In the case of `Cc1cc(Cl)ccc1C(=O)C1CCCN(C(=O)c2nonc2C)C1` (stereo not given), the B-score entry was “inactive”.

For `O=C(CSc1nnnn1C1CCCC1)N1CCCCC1`, the B-score result is “inactive”.

With `O=C(CNCCC1=CCCCC1)Nc1ccccc1N1CCCCCC1`, the B-score entry is “inactive”.

With `O=C(CN1CCOCC1)Nc1ccc(NC(=O)CN2CCOCC2)c(Cl)c1`, the B-score entry is “inactive”. Regarding `CC(C)CCOc1ccc(C(=O)C[N+]2(C)CCOCC2)cc1`, the B-score result was “inactive”. For `CCOc1nc(NCCN2CCOCC2)nc(Nc2ccc(C)cc2)n1`, the B-score was -5.49 (active). As for `CC(=O)Oc1cccc(C(=O)Nc2ccccc2NC(=O)c2cccc(OC(C)=O)c2)c1`, the B-score entry is “inactive”.

As to `COc1ccc(OC)c(C(=O)c2ccc(C(=O)N3CCN(Cc4csc(C)n4)CC3)cc2)c1`, the B-score entry was “inactive”. Take `O=C(NC(Nc1nc2ccc([N+](=O)[O-])cc2s1)(C(F)(F)F)C(F)(F)F)c1ccccc1`: the B-score was -10.2 (active). For `Cc1ccccc1NC(=O)Nc1ccccc1N1CCCCC1`, the B-score entry was “inactive”. As for `COc1cc(NC(=O)CCS(=O)(=O)c2ccc3c(c2)oc(=O)n3C)cc(OC)c1`, the B-score entry is “inactive”.

On to `COC(=O)c1ccccc1NC(=O)C1(S(=O)(=O)c2ccc(Cl)cc2)CC1`, for which the B-score entry is “inactive”. As to `CC(C)(C)CN1CCNC(=O)C1CC(=O)NC1Cc2ccccc2C1` (stereo not given), the B-score result was “inactive”. For `COc1ccc(CNC(=O)c2cc3c(=O)n4ccccc4nc3n(CC3CCCO3)c2=N)cc1` (stereo not given), the B-score is -7.34 (active).

`CCOCCCNCc1cc(Br)ccc1OCC`: the B-score entry was “inactive”. For the molecule `CC1CCN(c2ccc([N+](=O)[O-])c(SCCO)c2)CC1`, the B-score entry is “inactive”. `Clc1ccc(C2=CSC3=Nc4cccc5cccc(c45)N23)cc1`: the B-score result was “inactive”. Regarding `CCCC(=O)Nc1ccc(Cl)c(NC(=O)c2ccc(Br)o2)c1`, the B-score entry was “inactive”. `COc1ccc(Cn2c(-c3ccc(Cl)cc3)c[n+]3ccccc23)cc1`: the B-score is -7.95 (active).

For the molecule `C/C(=N\Nc1ncc(Cl)cc1Cl)c1cccs1`, the B-score entry is “inactive”. The result for `O=C(NCc1ccc2c(c1)OCO2)c1c(O)nc2sccn2c1=O` reads “inactive”; that for `CC(C)CCNC(=O)C(C)N(C(=O)Cn1nnc(-c2ccc(F)cc2)n1)C1CCCC1` (stereo not given), “inactive”; that for `Cc1cc(Br)ccc1NC(=O)CN(C)C(=O)CN1C(=O)NC2(CCCC2)C1=O`, “inactive”. As for `COc1cccc(CC(=O)N2CCCC(CCC(=O)N3CCN(c4ccccn4)CC3)C2)c1` (stereo not given), the B-score result was “inactive”. With `CC(C)N1CCC(N2CCN(Cc3cccnc3)CC2CCO)CC1` (stereo not given), the B-score entry is “inactive”. Turning to `Cc1cccc(NC(=S)Nc2ccc(Cl)c(Cl)c2)c1`, the B-score entry is “inactive”.

Take `Oc1c(Cl)cc(Cl)c(Cl)c1Cc1c(O)c(Cl)cc(Cl)c1Cl`: the B-score is -7.71 (active). Consider `COc1ccc(NC(=S)N2N=CCC2c2ccccc2)cc1` (stereo not given), for which the B-score result is “inactive”.

For `CN1CCN(C(=O)c2ccc(NS(=O)(=O)c3ccccc3)cc2)CC1`, the B-score entry was “inactive”. Take `COc1ccccc1/C=C/CN1CCC(CO)(Cc2ccccc2)CC1`: the B-score entry is “inactive”. With `CC1=NN(c2ccccc2)C(=O)C1C(=O)c1ccc([N+](=O)[O-])cc1` (stereo not given), the B-score result was “inactive”. Regarding `CN(C)CCCN(C(=O)c1ccc(S(=O)(=O)N2CCCCCC2)cc1)c1nc2cc3c(cc2s1)OCCO3`, the B-score result was “inactive”. Regarding `CCOc1ccc(Nc2nc(Cl)nc(N3CCN(c4ccc(OC)cc4)CC3)n2)cc1`, the B-score result was “inactive”.

In the case of `CCCOc1ccc(Cn2ccnc2)cc1[N+](=O)[O-]`, the B-score result is “inactive”. In the case of `S=C(NCc1ccc(Cl)cc1)NC12CC3CC(CC(C3)C1)C2`, the B-score is -5.21 (active). On to `CCOC(=O)N1CCN(C(=O)COc2ccc(Cl)cc2C)CC1`, for which the B-score result is “inactive”. On to `COc1ccc(CCN2C(=O)CC(N3CCC(C(N)=O)CC3)C2=O)cc1OC` (stereo not given), for which the B-score result is “inactive”. Consider `CCN(CC)S(=O)(=O)c1ccc(N2CC(C(=O)NCc3cccnc3)CC2=O)cc1` (stereo not given), for which the B-score was -6.5 (active). For the molecule `CCN(CC)CCCNC(=O)COc1ccc2oc3c(c2c1)CCCC3`, the B-score entry was “inactive”. The result for `CCn1c(SCC(=O)Nc2ccc(Br)cc2)nc2sc3c(c2c1=O)CCN(C)C3` reads “inactive”. Consider `COc1ccc(S(=O)(=O)NNC(=O)Nc2ccc(C)cc2)c(OC)c1`, for which the B-score result is “inactive”. Consider `CCOC(=O)c1sc2nc(CSCC(=O)OCc3ccc(C(=O)OC)o3)[nH]c(=O)c2c1C`, for which the B-score was -12.7 (active). Consider `CCOC(=O)N1CCC(O)(c2cc(C)c(C)cc2C)CC1`, for which the B-score is -9.52 (active). For `Cn1cnnc1Sc1ccc(CN2CCN(C3CCCC3)C(CCO)C2)o1` (stereo not given), the B-score entry is “inactive”. As to `CCCCNC(=O)C1CCC(CNS(=O)(=O)c2ccc(NC(C)=O)cc2)CC1` (stereo not given), the B-score result was “inactive”. Turning to `CCOC(=O)c1sc2nc(CSc3ccccc3)[nH]c(=O)c2c1C`, the B-score result was “inactive”. Regarding `CC(=O)c1ccc(S(=O)(=O)Nc2ccc(C(=O)NCC(c3ccccc3)N(C)C)cc2)cc1` (stereo not given), the B-score result is “inactive”.

With `COc1cc(C2C(C(=O)c3cccs3)=C(O)C(=O)N2CCN2CCOCC2)ccc1OCCC(C)C` (stereo not given), the B-score entry is “inactive”. Take `O=C(NCCN1CCOCC1)c1cc(-c2cccs2)nc2ccccc12`: the B-score result was “inactive”. On to `COc1ccccc1C1CCN(c2ccc([N+](=O)[O-])cn2)CC1`, for which the B-score result was “inactive”. With `Cc1nn(Cc2ccc(C(=O)N3N=C(C(F)F)CC3(O)C(F)F)cc2)c(C)c1[N+](=O)[O-]` (stereo not given), the B-score is -5.19 (active).

Turning to `c1ccc(C2c3[nH]c4ccccc4c3CCN2Cc2cccn2-c2cccnc2)nc1` (stereo not given), the B-score was -6.75 (active).

Regarding `Cc1cc(OCCCCOc2ccc(C#N)cc2)ccc1[N+](=O)[O-]`, the B-score result was “inactive”. On to `COCc1ccc(CN2CCC(Oc3ccc(C(=O)NCc4ccccn4)cc3)CC2)o1`, for which the B-score result is “inactive”.
